Data: PubChem BioAssay (EPA / NIEHS)
“And” between values parts separate entries of the source, which are not always exact repeats. Identical values can stand only once. More than one record can exist for a structure, and the calls need not agree. The source made the active and inactive calls. The calls were made as follows: active = hit-call score of the fitted dose curve at least 0.9, where 1 is the maximum; inactive = score below 0.9.

read-out: Monocyte Chemoattractant Protein-1 (MCP1), CCL2 (gene 6347); experiment: BSK_BF4T_MCP1: BioMAP Diversity Plus: BF4T Assay for Monocyte Chemoattractant Protein-1 (MCP1) Biomarker Activity (AID 2284259); conditions: primary human bronchial epithelial cells with fibroblasts
Description: BSK_BF4T is a cell-based, multiplexed-readout assay that uses bronchial epithelial cells and dermal fibroblasts, a human vascular primary cell, with measurements taken at 24 hours after chemical dosing in a microplate: 96-well plate.BSK_BF4T_MCP1 is an assay component measured in the BSK_BF4T assay. It measures MCP-1 antibody related to regulation of gene expression using ELISA technology.Data from the assay component BSK_BF4T_MCP1 was analyzed at the endpoint, BSK_BF4T_MCP1, in the positive analysis fitting direction relative to DMSO as the negative control and baseline of activity. Using a type of binding reporter, gain or loss-of-signal activity can be used to understand protein changes. To generalize the intended target to other relatable targets, this assay endpoint is annotated to the 'cytokine' intended target family, where the subfamily is 'chemotactic factor'.
The levels of cell surface (or secreted, indicated by the prefix "s") biomarker endpoints were measured by ELISA. Overt cytotoxicity to cells in confluent adherent cultures (all systems other than the BT system) was assessed by measuring total protein levels using sulforhodamine B (SRB) staining in parallel cultures at the time of biomarker measurements, indicated as SRB endpoints. For proliferation assays for adherent cell types, individual cell types are cultured at sub-confluence and relative cell numbers quantified by SRB staining at time points optimized for each system (48 h: 3C and CASM3C systems; 72 h: BT and HDF3CGF systems; 96 h: SAg system). SRB was performed by staining cells with 0.1% SRB after fixation with 10% TCA and reading wells at 560 nm.Viability and proliferation of PBMC (T cells) was quantified by Alamar Blue reduction for the SAg and BT systems. For PBMC viability (referred to as PBMC Cytotoxicity within the assay endpoint names), cells were plated (75,000/well in a 96-well plate) and then chemical samples added for 1 h before addition of activators, SEB and TSST-1 (20 ng/mL final concentration each). Cells were incubated for 90 h. Then, Alamar Blue (20 uL/well) (Invitrogen, Cat DAL1100) was added for 6 h, and the plates were read with a fluorescence microplate reader at 546/580 nm (excitation/emission). For PBMC proliferation, cells were plated and activated as above but incubated for only 16 h prior to addition of Alamar Blue. Plates were read after 6 h.

Question: How did the outcome turn out when O=C(O)C(F)(F)C(F)(F)C(=O)O was run?
Answer: inactive

Question: Which outcome does the source give for C=CC(=O)OCC(F)(F)C(F)F here?
Answer: inactive

Question: For COC(=O)C(F)(F)C(F)(F)OC(F)(C(F)(F)F)C(F)(F)OC(F)=C(F)F (stereo not given), which AC50 is on record?
Answer: 5.24 µM (active)

Question: And the outcome?
Answer: inactive

Question: Which outcome does the source give for O=C(O)C(F)(F)OC(F)(F)C(F)(F)OC(F)(F)F here?
Answer: inactive

Question: With OCC(F)(F)OC(F)(F)C(F)(F)OC(F)(F)CO as the compound, how does the outcome read?
Answer: inactive

Question: How did the AC50 turn out when OCC(F)(F)OC(F)(F)C(F)(F)OC(F)(F)C(F)(F)OC(F)(F)CO was run?
Answer: 17.9 µM (active) and 22.2 µM (active)

Question: OCC(F)(F)OC(F)(F)C(F)(F)OC(F)(F)C(F)(F)OC(F)(F)F was tested. Which AC50 did it give?
Answer: 44.8 µM (active) and 22.6 µM (active)

Question: Which outcome does the source give for O=C(O)C(F)(OC(F)(F)C(F)(F)C(F)(F)F)C(F)(F)F (stereo not given) here?
Answer: inactive

Question: Which outcome does the source give for FC(F)(F)C(F)(C(F)(F)F)C(F)(F)C(F)(F)CC1CO1 (stereo not given) here?
Answer: inactive

Question: For O=C(O)C=CC(F)(C(F)(F)F)C(F)(F)F, which outcome is on record?
Answer: inactive

Question: With NC(=O)C(F)(F)C(F)(F)F as the compound, how does the outcome read?
Answer: inactive

Question: How did the outcome turn out when CC(O)C(F)(F)C(F)(F)F (stereo not given) was run?
Answer: inactive

Question: O=C(O)C(F)(F)OC(F)(F)C(F)(F)OC(F)(F)C(=O)O was tested. Which outcome did it give?
Answer: inactive

Question: With O=S(=O)(F)C(F)(F)C(F)(F)C(F)(F)C(F)(F)C(F)(F)C(F)(F)C(F)(F)C(F)(F)F as the compound, how does the outcome read?
Answer: inactive
